# Assay outcomes: PubChem, National Center for Advancing Translational Sciences (NCATS)
# Compounds with a hit are over-represented: about 0.74% of the library has one in this group of screens.
# TCR activator: T cell receptor activation; primary human leukocytes, anti-CD3, IL-2 HTRF, 48 h; Potency, µM (highest dose often 9.22 µM), for inactives: at the top dose activation of IL-2 secretion, hits mostly activators; 330,000 tested, under 10 active; active = well fitted activation curve with a large enough effect; also: % of control where 0% means no effect
#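 Using a-CD3 beads without co-stimulation, primary human leukocytes were exposed to compounds for 48 hr. An HTRF IL-2 kit measured the cytokine, with europium-to-d2 energy transfer producing emission at 665nm upon 320nm excitation.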
# CCT chaperon mod: changes cytosolic chaperonin activity. 0.3% of 360,000 active. activity change, % (no concentration beside the values), hits read low. AID 651819. purified chaperonin ATPase assay, HTRF ADP detection, 30 min; in the data active = activity change below about -30%; also: % is scaled to controls: 0 for no effect and ±100 for the full control effect
#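 Enzyme 40 or 20 nM (batch-dependent) in Tris pH 7.4/KCl/MgCl2/DTT; cpd 76 uM single point; ATP 10 uM; 30 min 37 °C; Transcreener ADP HTRF detection, 30 min RT; ratio 665/615.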
# pAkt inh: blocks phosphorylation of Akt; activity change, % for hits at 50 µM; 0.32% of 360,000 active; Neuro2A IGF-stimulated pAkt S473 HTRF, 20 min; active compounds read low; in the data active = activity change below about -80%; also: % is scaled to controls: 0 for no effect and ±100 for the full control effect
#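 Neuro2A cells in DMEM with 0.5% FBS, overnight at 37 deg C, given compound at single 50 µM final, then IGF (6 nM final) for 20 min at 37 deg C. Lysed; phospho-Akt Ser473 by HTRF after 24 h, 665/615 ratio.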
# TSHR antag: antagonists of human thyroid stimulating hormone receptor | P16473 | TSHR-expressing cells, TSH-stimulated cAMP HTRF, 2 h; active compounds read low | activity change, negative = inhibition, % at 11.5 µM | 0.2% of 330,000 active | AID 504810;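 active = activity change below a set negative limit, meaning inhibition stronger than a set level, cut at about -70% in these data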; also: % is scaled to controls: 0 for no effect and ±100 for the full control effect
#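 Competitive HTRF cAMP read-out (cryptate anti-cAMP antibody, cAMP-d2; 30 min, room temperature) in freshly harvested TSHR cells. Compounds added before TSH at EC80 (4nM final), followed by 2 hours' incubation at 37 deg C.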
# * hit, by the source's call; i = inactive; . = not tested or not shown; [ ] = another dose, or the depositor's remark.
SMILES,TCR activator,CCT chaperon mod,pAkt inh,TSHR antag
CCc1nnc(NC(=O)CCn2cnc3ccccc3c2=O)s1,-12%,-31*,i,4
COc1ccc(CCNC(=O)CCC(=O)n2ncc3ccc(Cl)cc32)cc1OC,-4%,2,i,14
CCCNC(=O)NC(=O)COc1c(F)c(F)cc(F)c1F,-5%,-1,-102%*,18
CCn1c(=S)sc2c(=O)n(CC(=O)Nc3ccccc3C(F)(F)F)c(C)nc21,11%,0,.,-127*
COc1ccc(C)cc1NC(=O)CSc1nnc(-c2ccco2)n1N,9%,-3,i,10
CCCCN(C(=O)CSc1nnc(-c2ccccc2)o1)c1c(N)n(CCC)c(=O)[nH]c1=O,2%,1,i,2
O=C(CCS(=O)(=O)c1ccc(Br)cc1)N1CCCCCC1,-1%,-74*,.,1
N#Cc1c([N+](=O)[O-])cc([N+](=O)[O-])cc1S(=O)(=O)Cc1ccccc1,0%,-2,i,-81*
CN(Cc1ccccc1)S(=O)(=O)c1ccc(OCC(=O)NCc2ccccn2)cc1,0%,1,i,-104*
